Results reported in the supplement of paper PMC4466140.

Each binder was assayed against AgAbp1 (assay: SPOT peptide array binding signal intensity (averaged, normalized) (arbitrary units (background-subtracted, floor 0; scale differs between SH3 domains)); higher = stronger binding of the SH3 domain to the peptide).
Method in brief: (§1)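 Binding signal refers to normalized, background-subtracted spot intensity averaged over replicates, expressed in arbitrary units that differ between domains. GST-fused SH3 domains from four yeast species were incubated at 10 μg/ml overnight at 4°C on cellulose membranes of synthetic 15-mer peptides with cysteines replaced by serines. Bound protein was detected with anti-GST antibody, an HRP anti-mouse secondary and luminol, and quantified with Genespotter.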

Binder | SPOT peptide array binding signal intensity
VYTRTAFQIPGDDKI | ≤ 0

What follows are binders tested against AgBbc1 in the same assay as above.
Method in brief: as §1

Binder | SPOT peptide array binding signal intensity
VYTRTAFQIPGDDKI | ≤ 0

The binders below were run against AgBem1-D1 in the same assay as above.
Method in brief: as §1

Binder | SPOT peptide array binding signal intensity
VYTRTAFQIPGDDKI | ≤ 0

These binders were tested against AgBzz1-D1 in the same assay as above.
Method in brief: as §1

Binder | SPOT peptide array binding signal intensity
VYTRTAFQIPGDDKI | 29

These binders were tested against AgBzz1-D2 in the same assay as above.
Method in brief: as §1

Binder | SPOT peptide array binding signal intensity
VYTRTAFQIPGDDKI | 20

Each binder was assayed against AgCyk3 in the same assay as above.
Method in brief: as §1

Binder | SPOT peptide array binding signal intensity
VYTRTAFQIPGDDKI | 0.5

These binders were tested against AgFus1 in the same assay as above.
Method in brief: as §1

Binder | SPOT peptide array binding signal intensity
VYTRTAFQIPGDDKI | ≤ 0

Each binder was assayed against AgHof1 in the same assay as above.
Method in brief: as §1

Binder | SPOT peptide array binding signal intensity
VYTRTAFQIPGDDKI | 10

What follows are binders tested against AgHse1 in the same assay as above.
Method in brief: as §1

Binder | SPOT peptide array binding signal intensity
VYTRTAFQIPGDDKI | ≤ 0

The binders below were run against AgLsb1 in the same assay as above.
Method in brief: as §1

Binder | SPOT peptide array binding signal intensity
VYTRTAFQIPGDDKI | 474

Each binder was assayed against AgLsb4 in the same assay as above.
Method in brief: as §1

Binder | SPOT peptide array binding signal intensity
VYTRTAFQIPGDDKI | ≤ 0

The binders below were run against AgMyo5 in the same assay as above.
Method in brief: as §1

Binder | SPOT peptide array binding signal intensity
VYTRTAFQIPGDDKI | ≤ 0

Each binder was assayed against AgNbp2 in the same assay as above.
Method in brief: as §1

Binder | SPOT peptide array binding signal intensity
VYTRTAFQIPGDDKI | ≤ 0

These binders were tested against AgRvs167 in the same assay as above.
Method in brief: as §1

Binder | SPOT peptide array binding signal intensity
VYTRTAFQIPGDDKI | 0.333

These binders were tested against AgSho1 in the same assay as above.
Method in brief: as §1

Binder | SPOT peptide array binding signal intensity
VYTRTAFQIPGDDKI | ≤ 0

Each binder was assayed against AgSla1-D1-D2 in the same assay as above.
Method in brief: as §1

Binder | SPOT peptide array binding signal intensity
VYTRTAFQIPGDDKI | ≤ 0

Each binder was assayed against AgSla1-D3 in the same assay as above.
Method in brief: as §1

Binder | SPOT peptide array binding signal intensity
VYTRTAFQIPGDDKI | ≤ 0

What follows are binders tested against CaAbp1-D1 in the same assay as above.
Method in brief: as §1

Binder | SPOT peptide array binding signal intensity
VYTRTAFQIPGDDKI | ≤ 0

The binders below were run against CaAbp1-D2 in the same assay as above.
Method in brief: as §1

Binder | SPOT peptide array binding signal intensity
VYTRTAFQIPGDDKI | ≤ 0

Each binder was assayed against CaBbc1 in the same assay as above.
Method in brief: as §1

Binder | SPOT peptide array binding signal intensity
VYTRTAFQIPGDDKI | 3

These binders were tested against CaBem1-D1 in the same assay as above.
Method in brief: as §1

Binder | SPOT peptide array binding signal intensity
VYTRTAFQIPGDDKI | ≤ 0

Each binder was assayed against CaBzz1-D1 in the same assay as above.
Method in brief: as §1

Binder | SPOT peptide array binding signal intensity
VYTRTAFQIPGDDKI | 83.5

The binders below were run against CaBzz1-D2 in the same assay as above.
Method in brief: as §1

Binder | SPOT peptide array binding signal intensity
VYTRTAFQIPGDDKI | 26

Each binder was assayed against CaCyk3 in the same assay as above.
Method in brief: as §1

Binder | SPOT peptide array binding signal intensity
VYTRTAFQIPGDDKI | ≤ 0

These binders were tested against CaFus1 in the same assay as above.
Method in brief: as §1

Binder | SPOT peptide array binding signal intensity
VYTRTAFQIPGDDKI | ≤ 0

Each binder was assayed against CaHof1 in the same assay as above.
Method in brief: as §1

Binder | SPOT peptide array binding signal intensity
VYTRTAFQIPGDDKI | ≤ 0

Each binder was assayed against CaHse1 in the same assay as above.
Method in brief: as §1

Binder | SPOT peptide array binding signal intensity
VYTRTAFQIPGDDKI | ≤ 0

Each binder was assayed against CaLsb1 in the same assay as above.
Method in brief: as §1

Binder | SPOT peptide array binding signal intensity
VYTRTAFQIPGDDKI | 184

The binders below were run against CaLsb4 in the same assay as above.
Method in brief: as §1

Binder | SPOT peptide array binding signal intensity
VYTRTAFQIPGDDKI | ≤ 0

What follows are binders tested against CaMyo5 in the same assay as above.
Method in brief: as §1

Binder | SPOT peptide array binding signal intensity
VYTRTAFQIPGDDKI | ≤ 0

Each binder was assayed against CaNbp2 in the same assay as above.
Method in brief: as §1

Binder | SPOT peptide array binding signal intensity
VYTRTAFQIPGDDKI | ≤ 0

Each binder was assayed against CaRvs167 in the same assay as above.
Method in brief: as §1

Binder | SPOT peptide array binding signal intensity
VYTRTAFQIPGDDKI | 0.833

These binders were tested against CaRvs167-3 in the same assay as above.
Method in brief: as §1

Binder | SPOT peptide array binding signal intensity
VYTRTAFQIPGDDKI | 3.25

The binders below were run against CaSho1 in the same assay as above.
Method in brief: as §1

Binder | SPOT peptide array binding signal intensity
VYTRTAFQIPGDDKI | ≤ 0

Each binder was assayed against CaSla1-D1-D2 in the same assay as above.
Method in brief: as §1

Binder | SPOT peptide array binding signal intensity
VYTRTAFQIPGDDKI | ≤ 0

What follows are binders tested against CaSla1-D3 in the same assay as above.
Method in brief: as §1

Binder | SPOT peptide array binding signal intensity
VYTRTAFQIPGDDKI | 0.5

The binders below were run against ScAbp1 in the same assay as above.
Method in brief: as §1

Binder | SPOT peptide array binding signal intensity
VYTRTAFQIPGDDKI | ≤ 0

What follows are binders tested against ScBbc1 in the same assay as above.
Method in brief: as §1

Binder | SPOT peptide array binding signal intensity
VYTRTAFQIPGDDKI | ≤ 0

These binders were tested against ScBem1-D1 in the same assay as above.
Method in brief: as §1

Binder | SPOT peptide array binding signal intensity
VYTRTAFQIPGDDKI | 8

What follows are binders tested against ScBzz1-D1 in the same assay as above.
Method in brief: as §1

Binder | SPOT peptide array binding signal intensity
VYTRTAFQIPGDDKI | 17.5

Each binder was assayed against ScBzz1-D2 in the same assay as above.
Method in brief: as §1

Binder | SPOT peptide array binding signal intensity
VYTRTAFQIPGDDKI | 22.5

These binders were tested against ScCyk3 in the same assay as above.
Method in brief: as §1

Binder | SPOT peptide array binding signal intensity
VYTRTAFQIPGDDKI | ≤ 0

What follows are binders tested against ScFus1 in the same assay as above.
Method in brief: as §1

Binder | SPOT peptide array binding signal intensity
VYTRTAFQIPGDDKI | ≤ 0

The binders below were run against ScHof1 in the same assay as above.
Method in brief: as §1

Binder | SPOT peptide array binding signal intensity
VYTRTAFQIPGDDKI | ≤ 0

These binders were tested against ScHse1 in the same assay as above.
Method in brief: as §1

Binder | SPOT peptide array binding signal intensity
VYTRTAFQIPGDDKI | ≤ 0

The binders below were run against ScLsb1 in the same assay as above.
Method in brief: as §1

Binder | SPOT peptide array binding signal intensity
VYTRTAFQIPGDDKI | 601

What follows are binders tested against ScLsb2 in the same assay as above.
Method in brief: as §1

Binder | SPOT peptide array binding signal intensity
VYTRTAFQIPGDDKI | 895

Each binder was assayed against ScLsb3 in the same assay as above.
Method in brief: as §1

Binder | SPOT peptide array binding signal intensity
VYTRTAFQIPGDDKI | ≤ 0

Each binder was assayed against ScLsb4 in the same assay as above.
Method in brief: as §1

Binder | SPOT peptide array binding signal intensity
VYTRTAFQIPGDDKI | ≤ 0

The binders below were run against ScMyo3 in the same assay as above.
Method in brief: as §1

Binder | SPOT peptide array binding signal intensity
VYTRTAFQIPGDDKI | 0.5

Each binder was assayed against ScMyo5 in the same assay as above.
Method in brief: as §1

Binder | SPOT peptide array binding signal intensity
VYTRTAFQIPGDDKI | ≤ 0

These binders were tested against ScNbp2 in the same assay as above.
Method in brief: as §1

Binder | SPOT peptide array binding signal intensity
VYTRTAFQIPGDDKI | ≤ 0

Each binder was assayed against ScPex13 in the same assay as above.
Method in brief: as §1

Binder | SPOT peptide array binding signal intensity
VYTRTAFQIPGDDKI | ≤ 0

What follows are binders tested against ScRvs167 in the same assay as above.
Method in brief: as §1

Binder | SPOT peptide array binding signal intensity
VYTRTAFQIPGDDKI | 1.83

The binders below were run against ScSho1 in the same assay as above.
Method in brief: as §1

Binder | SPOT peptide array binding signal intensity
VYTRTAFQIPGDDKI | ≤ 0

These binders were tested against ScSla1-D1-D2 in the same assay as above.
Method in brief: as §1

Binder | SPOT peptide array binding signal intensity
VYTRTAFQIPGDDKI | ≤ 0

The binders below were run against ScSla1-D3 in the same assay as above.
Method in brief: as §1

Binder | SPOT peptide array binding signal intensity
VYTRTAFQIPGDDKI | 10.5

What follows are binders tested against SpAbp1-D1 in the same assay as above.
Method in brief: as §1

Binder | SPOT peptide array binding signal intensity
VYTRTAFQIPGDDKI | 1

These binders were tested against SpBbc1 in the same assay as above.
Method in brief: as §1

Binder | SPOT peptide array binding signal intensity
VYTRTAFQIPGDDKI | ≤ 0

Each binder was assayed against SpBzz1-D1 in the same assay as above.
Method in brief: as §1

Binder | SPOT peptide array binding signal intensity
VYTRTAFQIPGDDKI | 75.5

Each binder was assayed against SpBzz1-D2 in the same assay as above.
Method in brief: as §1

Binder | SPOT peptide array binding signal intensity
VYTRTAFQIPGDDKI | ≤ 0

The binders below were run against SpCyk3 in the same assay as above.
Method in brief: as §1

Binder | SPOT peptide array binding signal intensity
VYTRTAFQIPGDDKI | ≤ 0

These binders were tested against SpHof1 in the same assay as above.
Method in brief: as §1

Binder | SPOT peptide array binding signal intensity
VYTRTAFQIPGDDKI | ≤ 0

Each binder was assayed against SpHof1-2 in the same assay as above.
Method in brief: as §1

Binder | SPOT peptide array binding signal intensity
VYTRTAFQIPGDDKI | ≤ 0

Each binder was assayed against SpHof1-3 in the same assay as above.
Method in brief: as §1

Binder | SPOT peptide array binding signal intensity
VYTRTAFQIPGDDKI | ≤ 0

These binders were tested against SpHse1 in the same assay as above.
Method in brief: as §1

Binder | SPOT peptide array binding signal intensity
VYTRTAFQIPGDDKI | ≤ 0

These binders were tested against SpLsb1 in the same assay as above.
Method in brief: as §1

Binder | SPOT peptide array binding signal intensity
VYTRTAFQIPGDDKI | 68.5

What follows are binders tested against SpLsb4 in the same assay as above.
Method in brief: as §1

Binder | SPOT peptide array binding signal intensity
VYTRTAFQIPGDDKI | ≤ 0

What follows are binders tested against SpMyo1 in the same assay as above.
Method in brief: as §1

Binder | SPOT peptide array binding signal intensity
VYTRTAFQIPGDDKI | 3.5

What follows are binders tested against SpNbp2 in the same assay as above.
Method in brief: as §1

Binder | SPOT peptide array binding signal intensity
VYTRTAFQIPGDDKI | 7

What follows are binders tested against SpPex13 in the same assay as above.
Method in brief: as §1

Binder | SPOT peptide array binding signal intensity
VYTRTAFQIPGDDKI | ≤ 0

Each binder was assayed against SpRvs167 in the same assay as above.
Method in brief: as §1

Binder | SPOT peptide array binding signal intensity
VYTRTAFQIPGDDKI | 0.333

What follows are binders tested against SpSla1-D1-D2 in the same assay as above.
Method in brief: as §1

Binder | SPOT peptide array binding signal intensity
VYTRTAFQIPGDDKI | 2

The binders below were run against SpSla1-D3 in the same assay as above.
Method in brief: as §1

Binder | SPOT peptide array binding signal intensity
VYTRTAFQIPGDDKI | ≤ 0
